Experimental data: the supplement of paper PMC6555819

Tested on: VDR:RXRa (NR concentration 270 nM, RXRa partner concentration 90 nM)
Assay: PBM binding z-score (relative to random genomic background probes); higher = stronger binding; sequences stand for … in GC…GCGATTGACAGCGTAGAATGAAGG
Protocol: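 Protein-binding microarray (Agilent 4x180K custom design, double-stranded 60-nt probes: 5' GC cap, 34-nt variable region, 24-nt constant primer region; full probe sequence given). Purified or IVT nuclear receptor:RXRα heterodimers (3:1 NR:RXRα, mostly 270:90 nM) or homodimers were incubated for 1 h in PBS with 2% milk and no ligand, then detected with Alexa488 antibodies. Fluorescence from o1-orientation probes (~5 replicates averaged) was converted to z-scores against 500 random hg19 background probes. Variable regions are seed direct-repeat (DR0–DR5) sites, all their single-nucleotide variants and half-site ablations.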

| Sequence | PBM binding z-score |
| --- | --- |
| GCATATAGGTGATACAAGGTGAAAGTCCGATTGT | 0.445 |
| ATATGCAGGTTAAGGGTCATTCAGGTTGGTTCGC | 5.68 |
| GCTGCTAGGTCAGGTTGGTCACCTAACGGGTACG | 0.967 |
| GCAGACAGGTGAAACGCAGGTAACGCAGGGTGGC | -0.489 |
| CCGTACGGGTCACTGACAGGTTATAGCATTTGGA | 3.72 |
| TCATACAGGTGAAGGTAACTCAGGTACGCAGTCG | 1.36 |
| ATATGTAGGTTATCGCGTCATTCAGTTTGCGCAT | 0.798 |
| CCTTACGGGTCACGAGGTTATAGGACGACGAGCG | 4.9 |
| GCTGCTAGGTCAACTGATGGTCAGCGAAAGCTCG | 1.73 |
| CGTCCAAGGCCAGAGAGGTCAGTGAATGCCGAGT | 4.04 |
| ATCTCAAGGTAAGACTCAGTTCAGTGAAGAACGC | 1.27 |
| CCTAGTTGGTCATGAGGTCACACACCGGATATGA | 4.97 |
| TAGCCTAGGTCATACGGGCCAGTATAGTGTCGGC | 3.08 |
| GCGACTGGGGCATCAGCACGTTACCATAACTTAA | -0.365 |
| TAGCCTAGGTCAGTTCGGGCCAGTATACGCTATA | 0.785 |
| TAGCCTAGGTCATGGGCCCGTATACCACGCGAAC | 2.07 |
| CCTAGTTGGTAAGGAGGTCACACACCGGATATGA | 3.53 |
| GATACAGGGTCAAGGCCGGAGTACGCGTATTGAT | 4.38 |
| CCTTACGGGTGACTGACAGGTTATAGCATTTGGA | 0.132 |
| CAAACTAGGTCAAAGGACAAAGTCGAGCCAACCA | 1.96 |

| Sequence | PBM binding z-score |
| --- | --- |
| ATCACTAGGTAACCAAGTTCAGTGAATGCCGAAC | 3.92 |
| CGAACTAGGTCAGAACAGGACAGTGATGGATGAT | 0.651 |
| TCATATAGGTAAACAGGTGAATGTCCGTAAGTTA | 0.948 |
| CCTTACGGGTCGAGGTTATAGCACGGGTGGTACG | 1.25 |
| CCTTACGGGTCACTGACAGGTTATAGGATTTGGA | 3.77 |
| CGAACTTGGTCAAGGACAGTGAATCTCCGCACGC | -0.245 |
| GCTAGCAGGCGATTTGGGTCACTCAATGACGGGC | -0.205 |
| GTAACGAGGGCATTCGAGTTGATAGCATGGCGAT | 3.62 |
| CCAGACAGGTGGAAGGTAACTCAGTCTGGTACGC | -0.365 |
| ATCGAAAGCTCGAAGGTGAGTATACCCACCCGAA | -0.463 |
| AGAATGAGGTTGTTAAGATCAGGGAATTGCGGTC | 0.496 |
| TCTCGGAGGACACGAAAGGTCGGAGCTCGACATC | 1.08 |
| TTACCAAGGTGAATGTCGTTGATCCCTCTGTAGA | 0.328 |
| CGTCAAGGTTCAACTAAGGTAACGTAAAGCACGC | 3.94 |
| ACTATTAGTTAAGACGAGGGCAACCGATAGGTTG | 0.464 |
| CCTAGTGGGCCATTCAGAGGTCATTGATCATATG | 3.85 |
| ACTAGCTGGCCAAGGGTCACTCAAGATTAGTCCG | 2.59 |
| TCATATAAGTAAACAGGTGAAAGTCCGTAAGTTA | 1.28 |
| AGAGTGAGGTTAAGATCAGGGAAACAGAATACAT | 1.62 |
| GGAACGAGGGCAAAGTTGATAACATCTGTCGACG | 1.68 |
